# Data as given in PubChem BioAssay (EPA / NIEHS).
# Inconclusive results are not listed. Calls of active or inactive are those of the source. The calls were made as follows: active = hit-call score of the fitted dose curve at least 0.9, where 1 is the maximum; inconclusive = response in the unintended direction; inactive = score below 0.9.
# Target: guinea pig Opioid, Kappa 1 Receptor (OpiateK), OPRK1 (gene 100135587) (UniProt P41144)
# Test: NVS_GPCR_gOpiateK: NovaScreen (NVS) G Protein-Coupled Receptor Assay for guinea pig Opioid, Kappa 1 Receptor (OpiateK) (AID 2283252);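 also: radioligand displacement from kappa opioid receptor in guinea pig cerebellar membranes; active means reduced radioligand binding relative to DMSO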
# Procedure, shortened: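 Guinea pig cerebellar membranes, radioligand displacement with filter-based scintillation counting, 2 h after dosing. Primary screen single concentration 25 uM in duplicate; actives retested in concentration series; loss of binding fitted versus DMSO.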
# Chain of guinea pig Opioid, Kappa 1 Receptor (OpiateK), OPRK1 (gene 100135587) (P41144 whole entry, looked up): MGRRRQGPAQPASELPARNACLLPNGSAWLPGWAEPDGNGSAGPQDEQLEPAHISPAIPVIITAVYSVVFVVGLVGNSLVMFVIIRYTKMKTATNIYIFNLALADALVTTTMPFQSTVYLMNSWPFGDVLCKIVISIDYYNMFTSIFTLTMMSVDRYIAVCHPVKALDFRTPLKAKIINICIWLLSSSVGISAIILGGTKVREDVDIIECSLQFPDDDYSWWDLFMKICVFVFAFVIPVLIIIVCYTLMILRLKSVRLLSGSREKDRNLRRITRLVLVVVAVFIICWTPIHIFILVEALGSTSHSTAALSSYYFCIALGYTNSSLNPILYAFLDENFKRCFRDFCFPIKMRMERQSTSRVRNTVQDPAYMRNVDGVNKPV
SMILES,AC50,outcome
O=C1OC[C@H](Cc2cccc(O)c2)[C@H]1Cc1cccc(O)c1,5.5 µM (active),
COc1ccc(CCN2CCC(Nc3nc4ccccc4n3Cc3ccc(F)cc3)CC2)cc1,,inactive
CC(C)(N=C=O)c1cccc(C(C)(C)N=C=O)c1,36.7 µM (active),
CN(C)C(=S)SC(=S)N(C)C,30.8 µM (active),
CN(c1nccc(=O)[nH]1)C1CCN(c2nc3ccccc3n2Cc2ccc(F)cc2)CC1,,inactive

# Target: human Adenosine A2a Receptor (AdoRA2a), ADORA2A (gene 135) (UniProt P29274)
# Sequence (P29274 whole entry, looked up): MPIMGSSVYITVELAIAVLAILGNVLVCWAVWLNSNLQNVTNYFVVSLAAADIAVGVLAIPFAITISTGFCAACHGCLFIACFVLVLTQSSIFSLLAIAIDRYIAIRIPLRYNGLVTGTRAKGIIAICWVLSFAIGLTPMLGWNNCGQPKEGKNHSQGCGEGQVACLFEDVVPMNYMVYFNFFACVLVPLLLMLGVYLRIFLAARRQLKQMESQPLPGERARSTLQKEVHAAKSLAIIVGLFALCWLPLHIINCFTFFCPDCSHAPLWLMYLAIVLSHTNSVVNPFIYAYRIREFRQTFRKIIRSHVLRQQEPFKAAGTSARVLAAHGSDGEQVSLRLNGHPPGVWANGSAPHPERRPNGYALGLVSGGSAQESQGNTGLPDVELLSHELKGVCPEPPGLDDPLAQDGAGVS
# Test: NVS_GPCR_hAdoRA2a: NovaScreen (NVS) G Protein-Coupled Receptor Assay for human Adenosine A2a Receptor (AdoRA2a) (AID 2283256)
# Procedure, shortened: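 Radioligand displacement on HEK293-derived membrane protein, cell-free; filter-based scintillation counting 1.5 hours after dosing, loss of signal vs DMSO. Single-point duplicate screen at 25 uM, actives retested in concentration series.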
SMILES,outcome,AC50
ClC(c1ccccc1)(c1ccccc1)c1ccccc1,inactive,
CC(C)Nc1nc(N)nc(Cl)n1,,15.6 µM (active)
COCCc1ccc(OCC(O)CNC(C)C)cc1 (centres undefined),inactive,
CCCCCCCCCCCCCCCC(=O)OC/C=C(C)/C=C/C=C(C)/C=C/C1=C(C)CCCC1(C)C,inactive,
Oc1c(Cl)cc(Cl)c(Cl)c1Cc1c(O)c(Cl)cc(Cl)c1Cl,,5.67 µM (active)
Nc1ccc(Cl)c([N+](=O)[O-])c1,inactive,

# Target: Muscarinic acetylcholine receptor M2 (Homo sapiens) (UniProt P08172)
# Sequence (P08172 whole entry, looked up): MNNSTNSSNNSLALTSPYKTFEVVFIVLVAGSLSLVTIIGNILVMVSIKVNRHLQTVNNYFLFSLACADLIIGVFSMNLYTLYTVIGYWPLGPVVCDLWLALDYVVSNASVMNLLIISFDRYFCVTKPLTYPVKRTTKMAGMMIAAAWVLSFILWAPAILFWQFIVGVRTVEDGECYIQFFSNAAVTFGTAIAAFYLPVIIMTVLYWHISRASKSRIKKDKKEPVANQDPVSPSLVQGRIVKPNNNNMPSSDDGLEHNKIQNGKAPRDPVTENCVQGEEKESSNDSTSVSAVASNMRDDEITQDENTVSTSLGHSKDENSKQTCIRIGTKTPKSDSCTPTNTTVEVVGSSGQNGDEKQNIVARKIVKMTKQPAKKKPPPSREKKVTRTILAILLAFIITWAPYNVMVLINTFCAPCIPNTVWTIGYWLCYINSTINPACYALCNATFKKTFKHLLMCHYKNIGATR
# Test: NVS_GPCR_hM2: NovaScreen (NVS) G Protein-Coupled Receptor Assay for human Muscarinic, M2 Receptor (AID 2283273)
# Procedure: NVS_GPCR_hM2 is a biochemical, single-readout assay that uses extracted gene-proteins from CHO in a cell-free assay. Measurements were taken 1 hour after chemical dosing in a 96-well plate.NVS_GPCR_hM2 is one of one assay component(s) measured or calculated from the NVS_GPCR_hM2 assay. It is designed to make measurements of radioligand binding, a form of binding reporter, as detected with scintillation counting signals by Filter-based radiodetection technology.Data from the assay component NVS_GPCR_hM2 was analyzed into 1 assay endpoint. This assay endpoint, NVS_GPCR_hM2, was analyzed in the positive analysis fitting direction relative to DMSO as the negative control and baseline of activity. Using a type of binding reporter, loss-of-signal activity can be used to understand changes in the binding as they relate to the gene CHRM2. Furthermore, this assay endpoint can be referred to as a primary readout, because the performed assay has only produced 1 assay endpoint. To generalize the intended target to other relatable targets, this assay endpoint is annotated to the gpcr intended target family, where the subfamily is rhodopsin-like receptor.
# Binding assays used specific radioligands (tritiated, iodinated) with non-radioactive competitive displacement ligands in agonist or antagonist protocols (as indicated) and various reference compounds and inhibitors to titrate specific binding to receptors and transporters. Most enzyme assays (CYPs, kinases, phosphatases, proteases, HDACs) used recombinant protein and specific substrates (fluorescence mostly, some colorimetric and radioactive) and inhibitors, followed by a biochemical separation of substrate and product. All assays for the biochemical HTS were initially run in duplicate at a single concentration (10 uM for CYP450 assays and 25 uM for all others). […] Each assay was run with positive and negative controls, and concurrent controls on every plate. The follow-up (secondary) screen tested active chemical-pairs in concentration series, as well as a few additional assays not tested in the primary screen, some selected negative inactives, and several cases re-run in the concentration series for confirmatory purposes.
SMILES,AC50,outcome
C=C(C)C(=O)OCC(CC)(COC(=O)C(=C)C)COC(=O)C(=C)C,24.6 µM (active),
CCC(C)=O,,inactive
COc1ccc(CCN2CCC(Nc3nc4ccccc4n3Cc3ccc(F)cc3)CC2)cc1,3.04 µM (active),
CCCCN(CCCC)C(=O)N(CCCC)CCCC,,inactive
CN(c1nccc(=O)[nH]1)C1CCN(c2nc3ccccc3n2Cc2ccc(F)cc2)CC1,,inactive

# Target: human Neurokinin, NK2 Receptor, TACR2 (gene 6865) (UniProt P21452)
# Sequence (P21452 whole entry, looked up): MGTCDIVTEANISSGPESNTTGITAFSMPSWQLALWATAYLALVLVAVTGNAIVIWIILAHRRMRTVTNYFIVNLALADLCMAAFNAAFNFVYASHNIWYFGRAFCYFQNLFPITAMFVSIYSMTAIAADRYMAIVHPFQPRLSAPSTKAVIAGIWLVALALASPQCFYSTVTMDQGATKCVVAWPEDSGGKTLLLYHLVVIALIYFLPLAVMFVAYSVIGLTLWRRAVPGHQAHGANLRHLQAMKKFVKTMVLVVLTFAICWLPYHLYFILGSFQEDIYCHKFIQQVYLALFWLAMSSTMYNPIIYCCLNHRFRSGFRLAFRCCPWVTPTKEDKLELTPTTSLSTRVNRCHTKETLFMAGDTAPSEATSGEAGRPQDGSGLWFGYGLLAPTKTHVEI
# Test: NVS_GPCR_hNK2: NovaScreen (NVS) G Protein-Coupled Receptor Assay for human Neurokinin, NK2 Receptor (AID 2283278);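 also: actives reduce bound radioligand signal relative to DMSO baseline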
# Procedure, shortened: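 Cell-free radioligand binding using receptor protein extracted from CHO cells; readings taken 4 hours after chemical dosing by filter-based scintillation counting. Primary screen ran single concentration (25 uM) in duplicate; actives followed up in concentration series, loss-of-signal versus DMSO baseline.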
SMILES,AC50,outcome
COc1ccc(OC)c(N=Nc2c(O)ccc3ccccc23)c1,25 µM (active),
CC(C)(C)CC(C)(C)c1ccc(OCCOCC[N+](C)(C)Cc2ccccc2)cc1,4.14 µM (active),
CC(C)(N=C=O)c1cccc(C(C)(C)N=C=O)c1,,inactive
NC(=S)NNC(N)=S,,inactive
CN(C)C(=S)SC(=S)N(C)C,1.59 µM (active),
[O-]n1ccccc1=S.[O-]n1ccccc1=S.[Zn+2],9.86 µM (active),
CN(C)C(=O)Nc1ccc(Oc2ccc(Cl)cc2)cc1,,inactive

# Target: human Thromboxane A2 Receptor (TXA2), TBXA2R (gene 6915) (UniProt P21731)
# Sequence (P21731 whole entry, looked up): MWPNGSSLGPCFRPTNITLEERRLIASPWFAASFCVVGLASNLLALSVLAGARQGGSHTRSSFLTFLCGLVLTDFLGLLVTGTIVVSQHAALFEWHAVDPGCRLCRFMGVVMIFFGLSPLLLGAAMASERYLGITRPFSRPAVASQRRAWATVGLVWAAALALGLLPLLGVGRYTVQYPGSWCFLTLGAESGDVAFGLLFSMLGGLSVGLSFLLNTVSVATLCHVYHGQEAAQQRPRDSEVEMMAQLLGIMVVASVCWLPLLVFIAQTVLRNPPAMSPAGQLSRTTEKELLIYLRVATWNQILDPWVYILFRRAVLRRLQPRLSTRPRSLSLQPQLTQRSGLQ
# Test: NVS_GPCR_hTXA2: NovaScreen (NVS) G Protein-Coupled Receptor Assay for human Thromboxane A2 Receptor (TXA2) (AID 2283282);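 also: actives reduce bound radioligand signal relative to DMSO baseline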
# Procedure, shortened: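 Filter scintillation counting of bound radioligand, human platelet protein, 1 h exposure. Single-concentration duplicates (25 uM) first, concentration-response follow-up for actives. Binding loss scored against DMSO baseline.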
SMILES,AC50,outcome
CC(=O)Nc1ccc(C(=O)CCl)cc1,10.7 µM (active),
Cc1cc(CCC(=O)OCCOCCOCCOC(=O)CCc2cc(C)c(O)c(C(C)(C)C)c2)cc(C(C)(C)C)c1O,0.23 µM (active),
COc1ccc(CCN2CCC(Nc3nc4ccccc4n3Cc3ccc(F)cc3)CC2)cc1,0.227 µM (active),
CC(C)CC(C)CC(O)CC(C)C (centres undefined),,inactive
COC(=O)c1ccc([N+](=O)[O-])cc1,,inactive
Oc1c(Cl)cc(Cl)c(Cl)c1Cc1c(O)c(Cl)cc(Cl)c1Cl,,inactive
CN(c1nccc(=O)[nH]1)C1CCN(c2nc3ccccc3n2Cc2ccc(F)cc2)CC1,0.761 µM (active),
CN(C)C(=O)Nc1ccc(Oc2ccc(Cl)cc2)cc1,,inactive

# Target: human Opioid Receptor Mu (Opiate Mu), OPRM1 (gene 4988) (UniProt P35372)
# Sequence (P35372 whole entry, looked up): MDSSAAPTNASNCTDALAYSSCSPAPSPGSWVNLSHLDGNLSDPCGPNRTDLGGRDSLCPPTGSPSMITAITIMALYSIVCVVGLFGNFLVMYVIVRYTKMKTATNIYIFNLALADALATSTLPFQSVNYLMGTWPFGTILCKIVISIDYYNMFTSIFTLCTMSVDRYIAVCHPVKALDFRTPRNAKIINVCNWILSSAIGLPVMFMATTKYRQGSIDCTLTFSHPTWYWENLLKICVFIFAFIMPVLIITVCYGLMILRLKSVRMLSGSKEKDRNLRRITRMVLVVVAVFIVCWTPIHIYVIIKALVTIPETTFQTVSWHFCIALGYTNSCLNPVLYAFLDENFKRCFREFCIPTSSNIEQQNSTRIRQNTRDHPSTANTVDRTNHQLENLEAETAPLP
# Test: NVS_GPCR_hOpiate_mu: NovaScreen (NVS) G Protein-Coupled Receptor Assay for human Opioid Receptor Mu (Opiate Mu) (AID 2283290);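 also: hits lower bound tracer signal versus DMSO meaning displacement of the ligand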
# Procedure, shortened: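 Primary screen in duplicate at 25 uM, with actives followed in concentration series. CHO-derived receptor membranes, cell-free; bound radioligand read by scintillation counting after filtration at 2.5 h, decrease scored against DMSO.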
SMILES,outcome,AC50
ClC(c1ccccc1)(c1ccccc1)c1ccccc1,inactive,
CC(C)(N=C=O)c1cccc(C(C)(C)N=C=O)c1,,32.8 µM (active)
CCCCCCCCCCCCCCCC(=O)OC/C=C(C)/C=C/C=C(C)/C=C/C1=C(C)CCCC1(C)C,inactive,
Oc1c(Cl)cc(Cl)c(Cl)c1Cc1c(O)c(Cl)cc(Cl)c1Cl,,6.76 µM (active)
NC(=S)NNC(N)=S,inactive,
[O-]n1ccccc1=S.[O-]n1ccccc1=S.[Zn+2],,0.104 µM (active)

# Target: Sodium channel protein type 1 subunit alpha (Rattus norvegicus) (UniProt P04774)
# Test: NVS_IC_rNaCh_site2: NovaScreen (NVS) Ion Channel Assay for rat Sodium Channel, Site 2 (NaCh) (AID 2283322);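 also: hit means loss of radioligand binding signal relative to DMSO so AC50 marks displacement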
# Procedure, shortened: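 Membranes: rat forebrain. Format: competitive radioligand displacement, filter separation, scintillation readout, 1 h exposure. Primary screen in duplicate at 25 uM; actives retested in concentration series.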
SMILES,AC50,outcome
C[C@@H]1CCN(C(=O)[C@H](CCCN=C(N)N)NS(=O)(=O)c2cccc3c2NC[C@H](C)C3)[C@@H](C(=O)O)C1,0.894 µM (active),
COc1ccc(OC)c(N=Nc2c(O)ccc3ccccc23)c1,,inactive
CC(C)(C)CC(C)(C)c1ccc(OCCOCC[N+](C)(C)Cc2ccccc2)cc1,,inactive
COCCc1ccc(OCC(O)CNC(C)C)cc1 (centres undefined),5.04 µM (active),
CS(=O)(=O)OCCCCOS(C)(=O)=O,,inactive
COc1ccc(CCN2CCC(Nc3nc4ccccc4n3Cc3ccc(F)cc3)CC2)cc1,0.115 µM (active),
CC=Cc1ccc(OC)c(OC)c1,,inactive
CCC1CCCCC1,,inactive
CCCCCCCCCCCCCCCC(=O)OC/C=C(C)/C=C/C=C(C)/C=C/C1=C(C)CCCC1(C)C,,inactive
CCCCC(CC)COC(C)=O (centres undefined),,inactive
CN(c1nccc(=O)[nH]1)C1CCN(c2nc3ccccc3n2Cc2ccc(F)cc2)CC1,,inactive
CS(=O)(=O)c1ccc(C2=C(c3ccccc3)C(=O)OC2)cc1,,inactive
